# From PubChem
# HepG2 viability: qHTS for Inhibitors of TGF-b: Cytotox Counterscreen; hit rate 0.76% among 410,000; HepG2 CAGA-GFP viability, ATP luminescence, 18 h; AID 588856, 2011; Potency, µM (doses to about 46.1 µM), for the others: top-dose activity change, negative = cytotoxicity, hits mostly cytotoxic
#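 HepG2 CAGA-GFP cells (1000/well, DMEM with 1% FBS) received compound, then TGF-beta at 500 pg/mL final, and were incubated 18 hours at 37 degrees C. Viability was read by CellTiter-Glo luminescence. Media-only wells were set as complete cell-killing and DMSO as no toxicity.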
# TGFb inhibitor: qHTS for Inhibitors of TGF-b | HepG2 CAGA-GFP TGF-b/SMAD3 reporter, GFP fluorescence, 18 h; TGF-beta stimulated, 500 pg/mL final | Potency, µM (doses to about 46.1 µM), without a hit: at the top dose activity, negative = inhibition, actives largely listed as inhibitors | hit rate 1.2% among 410,000 | AID 588855, 2011; further: on the % scale 0 is the no-effect control and ±100 the full control effect; nearly all actives have a fitted effect of over 65% in size
#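 Read-out: total well GFP (ex488/em500-530) summed from mean per-cell fluorescence. Cells: HEPG2 CAGA-GFP, 1% FBS DMEM, 18 h at 37 degrees C with 500 pg/mL final TGF-beta. Unstimulated wells served as the full-inhibition control; stimulated DMSO wells = 0%.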
# ATXN viability: Viability Counterscreen for Primary qHTS for Inhibitors of ATXN expression | S2 cells (HEK-293 line with an ATXN2-luciferase reporter) viability, CellTiter-Fluor protease fluorescence, 24 h | hit rate 0.49% among 400,000 | AID 651635, 2014 | Potency, µM (titrated, usually from 56.7 µM), most hits filed as cytotoxic; further: nearly all actives have a fitted effect of over 40% in size
# ATXN2 expr inh: Primary qHTS for Inhibitors of ATXN expression; AID 1745845, 2022; hit rate 0.72% among 360,000; HEK-293 ATXN2-luciferase reporter, luminescence, 24 h; Potency, µM (titrated, usually from 57 µM), for inactives: at the highest dose activity change, negative = inhibition, usual class: inhibitors; further: on the % scale 0 is the no-effect control and ±100 the full control effect; nearly all actives have a fitted effect of over 55% in size
#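 qHTS (up to 57 uM final) was run with 24 h compound exposure of reporter cells at 37 °C. Each well was multiplexed: SteadyGlo luminescence measured ATXN2-luciferase expression after a fluorogenic Gly-Phe-AFC viability readout (25 uM final).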
# An asterisk follows results filed as active; i = inactive; ? = inconclusive; · = not tested or not shown; ! = repeats disagree; [ ] = another dose, or the depositor's remark. Rows were chosen to be rich in hits. Some 2.3% of all compounds tested hit in one or more screens of this group. The call rests on the fitted dose curve; in most records, active means well fitted curve in the direction sought with a large enough effect; inconclusive means small, poorly fitted or top-dose-only effect, or another doubt; inactive means no such curve, though single readings can be large; an effect the other way counts as inactive or inconclusive. Potency means the concentration at half of the fitted maximal effect.
SMILES,HepG2 viability,TGFb inhibitor,ATXN viability,ATXN2 expr inh
CCN(CC)C(=O)N[C@@H]1C=C2c3cccc4[nH]cc(c34)C[C@@H]2N(C)C1,·,·,i,0%
Cc1cccc(CN2C(=O)CN=C(c3ccccc3)c3ccccc32)c1,-1%,-23%,·,·
COc1cc(CC#N)cc(OC)c1OC,·,·,i,4%
O=C(COc1ccc(Cl)cc1)N(c1ccccc1Cl)C1CN2CCC1CC2 (stereo not drawn),-20%,?,i,-24%
CCCCC[C@H]1CCCCC[C@H](O)C[C@H](O)[C@@H](O)/C=C/C(=O)O1,·,·,i,-10%
O=c1[nH]c2ccccc2n1C1CCN(C(c2cc3ccccc3o2)c2nnnn2-c2ccc3c(c2)OCCO3)CC1 (stereo not drawn),-15%,-21%,?,13µM*
C=CCC1([C@H](C)CCC)C(=O)NC(=O)NC1=O,·,·,i,9%[116 µM]
COc1cccc2c1[C@]13CCN(CC4CC4)[C@H](C2)[C@]1(OC)CCC(=O)C3,·,·,·,-10%
CC1COC2(c3ccccc3Cl)c3cc(Cl)ccc3NC(=O)CN12 (stereo not drawn),·,·,i,4%
CCCCCCCSc1cc(OC)c(CCN(C)C)cc1OC,-121%,?,·,22µM*
O=C1NC(=O)N(Cc2ccccc2)C(=O)/C1=C\C=C\c1ccco1,-15%,10µM*,i,·
CC(=O)N(C)c1cccc(-c2ccnc3c(C(=O)c4cccs4)cnn23)c1,·,·,·,76%
COC(=O)C1=C(C(=O)OC)SC2(S1)C(C(=O)OC)=C(C(=O)OC)Sc1c2ssc1=O,-107%,?,14µM*,18µM*
Cc1nc2c(=O)n(C)c(=O)nc-2n(C)n1,0.63µM*,0.63µM*,7.1µM*,3.5µM*
COc1ccc(OC(=O)N2C/C(=C/c3ccccc3)C(=O)/C(=C\c3ccccc3)C2)cc1,-5%,?,32µM*,?
CS(=O)(=O)c1ccc(C(=O)C2C(=O)CCCC2=O)c([N+](=O)[O-])c1,·,·,i,1%[116 µM]
COC(=O)C1CN(C#N)N(c2ccc(Cl)cc2)C12c1ccccc1-c1ccccc12 (stereo not drawn),3.5µM*,5µM*,4µM*,4µM*
CC(C)(O)/C=C/C(=O)C(C)(O)C1C(O)CC2(C)C3CC=C4C(C=C(O)C(=O)C4(C)C)C3(C)C(=O)CC12C (stereo not drawn),-57%,?,2.4µM*,?
Cc1nc2cc(OC(=O)N(C)Cc3cccc(-c4ccncc4)c3)ccc2s1,·,·,·,-35%
CC(C)OCCCNC(=O)c1c(N)n(Cc2cccs2)c2nc3ccccc3nc12,22µM*,18µM*,i,?
Clc1ccc(C(c2ccc(Cl)cc2)n2cc[n+](CC(OCc3ccc(Cl)cc3Cl)c3ccc(Cl)cc3Cl)c2)cc1 (stereo not drawn),13µM*,18µM*,18µM*,28µM*!
CN(C)c1ccc(C=C2C(=O)NC(=S)NC2=O)cc1,-24%,-6%,·,?
COc1ccc(Cn2c(N)c(C(=O)NCc3ccco3)c3nc4ccccc4nc32)cc1OC,-51%,16µM*,i,?
CCN(C(=O)Cn1c(=O)oc2cc(Cl)ccc21)c1cccc(C(F)(F)F)c1,-92%,?,i,-14%
C[C@]12CC[C@H](O)C[C@H]1CC[C@@H]1[C@@H]2C[C@@H](O)[C@]2(C)[C@@H](C3=CC(=O)OC3)CC[C@]12O,-56%,10µM*,?,?
SMILES,HepG2 viability,TGFb inhibitor,ATXN viability,ATXN2 expr inh
CCn1nc(-c2ccccc2)nc2c(=O)n(C)c(=O)nc1-2,-96%,0.56µM*,·,28µM*
C[C@H]1CCC[C@@H](O)CCC/C=C/c2cc(O)cc(O)c2C(=O)O1,-57%,?,?,14µM*
CC(C)c1oc(=O)cc2c1[C@@H](O)[C@H]1OC(=O)[C@@]3(C)CC[C@@H](O)[C@@]2(C)C13 (stereo partly drawn),-25%,2µM*,?,13µM*
CC(C(=O)c1ccccc1)N(C)C (stereo not drawn),·,·,i,10%
C=C1C(=O)[C@@]23C[C@H]4[C@@H]5[C@@]6(C)CCC[C@@]57[C@@H]2[C@@H](O)[C@@H]1C[C@H]3[C@H]7N4C6,-48%,13µM*,7.9µM*,?
C[C@@H]1[C@H]2Cc3ccc(O)cc3[C@]1(C)CCN2C,·,·,i,·
CC(C)c1ccc(Cc2cn3cc(-c4cc5ccccc5oc4=O)nc3s2)cc1,1%,-14%,?,20%
Cc1ccc(NC(=O)c2cc(-c3cc(Cl)ccc3C)n[nH]2)cc1NS(C)(=O)=O,-32%,-10%,10µM*,?
O=Cc1cn(Cc2ccc(Br)cc2)c2ccccc12,-46%,1µM*,?,?
NS(=O)(=O)c1ccc(N=Cc2c(O)n(C3CCCCC3)c(=O)n(C3CCCCC3)c2=O)cc1,-111%,16µM*,·,?
CSCCC(c1nnnn1Cc1ccccc1)N1CCC(n2c(=O)[nH]c3ccccc32)CC1 (stereo not drawn),-16%,?,14µM*,?
Cc1cccc(C(C)C)c1NC(=O)Cn1c(=O)oc2cc(S(=O)(=O)N3CCCC3)ccc21,-13%,·,·,·
CCC(=O)O[C@@H]1C=C2CCC3C(CCC4(C)C3CC[C@@H]4OC(=O)CC)C2CC1 (stereo partly drawn),·,·,i,0%
Oc1ccc(Cl)cc1Sc1cc(Cl)ccc1O,-124%,8.9µM*,?,?
CC(C)N[C@@H]1CCn2c(=O)[nH]c3cccc(c32)[C@@H]1O,·,·,·,4%
CCCCC[C@@H](O)C1C(=O)OC(C)[C@H](O)/C=C/C=C/C=C/C=C/C=C(\C)C(O)C(O)C(O)C[C@H](O)C[C@H](O)C[C@H](O)C[C@H](O)C[C@@H]1O (stereo partly drawn),·,·,i,·
O=C(COc1ccc(Br)cc1)N1CCN(Cc2c[nH]c3ccccc23)CC1,-63%,11µM*,i,-7%
Cc1ccc(-n2sc3ccccc3c2=O)cc1,-104%,?,?,0%
